This is an account of results in PubChem BioAssay (NCI).

This is part of a sample that, as a whole, favours compounds with a hit. Of some 79,000 tested, about 15% had one in any assay. Values without a mark were called inactive. The source made the active and inactive calls. No stated cut-off is given here; in the data, active means growth inhibition above about 70%; inactive means the rest.

Test [1] is described as follows: NCI Yeast Anticancer Drug Screen. Data for the rad50 strain (AID 155).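 Further: 0% = growth of vehicle-only cultures of the same strain.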 The following applies: S. cerevisiae rad50 strain growth inhibition, hits give high values. The procedure, abridged: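 Genetically altered yeast (DNA repair pathway); compound treatment; growth inhibition vs vehicle ctrl.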
The nature of test [2]: NCI Yeast Anticancer Drug Screen. Data for the mec2-1 strain (AID 157). As to conditions: S. cerevisiae mec2-1 strain, hits give high values. The procedure, abridged: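 Mutant yeast (mec2-1) grown with compound; growth inhibition relative to vehicle control reported.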
Test [3] can be described thus: NCI Yeast Anticancer Drug Screen. Data for the sgs1 mgt1 strain (AID 161).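 Further: 0% = growth of cultures given vehicle only.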 As to conditions: S. cerevisiae sgs1 mgt1 strain, hits give high values. The procedure, abridged:
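Percent growth inhibition was derived by comparing compound-exposed mutant yeast with vehicle-exposed cultures. The strain carries alterations in DNA damage repair.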

The nature of test [4]: NCI Yeast Anticancer Drug Screen. Data for the cln2 rad14 strain (AID 165).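 Further: 0% = growth equal to vehicle treated cultures.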 The following applies: S. cerevisiae cln2 rad14 strain, hits give high values. The method, boiled down: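 Readout is yeast growth inhibition versus vehicle-treated controls, using a strain with cln2 and rad14 alterations exposed to compound.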
Test [5] can be described thus: NCI Yeast Anticancer Drug Screen. Data for the bub3 strain (AID 167). The following applies: S. cerevisiae bub3 mutant strain, hits give high values. The procedure, abridged:
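Yeast carrying a defined mutation is treated with each compound, and growth is compared with that of vehicle-exposed cells to give inhibition.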

A short description of test [6]: NCI Yeast Anticancer Drug Screen. Data for the mlh1 rad18 strain (AID 175). As to conditions: S. cerevisiae mlh1 rad18 strain growth inhibition, hits give high values. The method, boiled down:
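Genetically defined yeast (DNA repair-deficient) exposed to compounds; growth inhibition determined relative to vehicle.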

Setting [7] is: at 5.0 µM (retest, dose inferred, filed as 0.5).
[8] abbreviates: at 50.0 µM (retest, dose inferred, filed as 5.0).

In the case of `CC(=O)Oc1cc2c(cc1OC(C)=O)OCC(c1ccc(C)cc1)C2` (configuration not stated), the growth inhibition in test [1] (setting [7]) is 8%; in test [1] (setting [8]), 65%; in test [1] (at 50.0 µM), 53.1%; in test [2] (setting [7]), 8%; in test [2] (setting [8]), 49%; in test [2] (at 50.0 µM), 57.9%. The growth inhibition was 4% in test [3] (setting [7]); 61% in test [3] (setting [8]); 32.1% in test [3] (at 50.0 µM); 2% in test [4] (setting [7]); 72% (active) in test [4] (setting [8]); 64% in test [4] (at 50.0 µM). Besides, the growth inhibition is 8% in test [5] (setting [7]); 87% (active) in test [5] (setting [8]); 73.7% (active) in test [5] (at 50.0 µM); 0% in test [6] (setting [7]); 64% in test [6] (setting [8]); 75.8% (active) in test [6] (at 50.0 µM).

Consider `N#CC1=CN=C2C=CC=C3N=C(C(Cl)(Cl)Cl)N=C1N32`, for which the growth inhibition is 19% in test [1] (setting [7]); 93% (active) in test [1] (setting [8]); 49.9% in test [1] (at 50.0 µM); 7% in test [2] (setting [7]); 97% (active) in test [2] (setting [8]); 39.3% in test [2] (at 50.0 µM). The growth inhibition is 28% in test [3] (setting [7]); 97% (active) in test [3] (setting [8]); 87.2% (active) in test [3] (at 50.0 µM); 2% in test [4] (setting [7]); 91% (active) in test [4] (setting [8]); 14.8% in test [4] (at 50.0 µM). Moreover, the growth inhibition in test [5] (setting [7]) was -1%; in test [5] (setting [8]) it was 89% (active); in test [5] (at 50.0 µM), 20.3%; in test [6] (setting [7]), 25%; in test [6] (setting [8]) it was 95% (active); in test [6] (at 50.0 µM), 76.8% (active).

On to `CCCCCCCCCCCCCCCCNC(=S)N/C=C(/C#N)C(=O)OC`, for which the growth inhibition was 78% (active) in test [1] (setting [7]); 99% (active) in test [1] (setting [8]); 99% (active) in test [1] (at 50.0 µM); 89% (active) in test [2] (setting [7]); 99% (active) in test [2] (setting [8]); 99.2% (active) in test [2] (at 50.0 µM). For the same compound, the growth inhibition in test [3] (setting [7]) was 39%; in test [3] (setting [8]), 99% (active); in test [3] (at 50.0 µM), 99.2% (active); in test [4] (setting [7]), 67%; in test [4] (setting [8]), 98% (active); in test [4] (at 50.0 µM) it was 98.8% (active). Further, the growth inhibition in test [5] (setting [7]) was 99% (active); in test [5] (setting [8]), 99% (active); in test [5] (at 50.0 µM), 99.4% (active); in test [6] (setting [7]) it was 57%; in test [6] (setting [8]) it was 99% (active); in test [6] (at 50.0 µM), 99.2% (active).

Turning to `CCCN(CCC)C(=S)N/N=C(/C)c1ccccc1O`, the growth inhibition is -8% in test [1] (setting [7]); 98% (active) in test [1] (setting [8]); 77.8% (active) in test [1] (at 50.0 µM); -29% in test [2] (setting [7]); 98% (active) in test [2] (setting [8]); 85.7% (active) in test [2] (at 50.0 µM). The growth inhibition is -29% in test [3] (setting [7]); 97% (active) in test [3] (setting [8]); 87.2% (active) in test [3] (at 50.0 µM); -26% in test [4] (setting [7]); 97% (active) in test [4] (setting [8]); 86.8% (active) in test [4] (at 50.0 µM). Also, the growth inhibition in test [5] (setting [7]) was -58%; in test [5] (setting [8]), 98% (active); in test [5] (at 50.0 µM), 89% (active); in test [6] (setting [7]), -23%; in test [6] (setting [8]), 98% (active); in test [6] (at 50.0 µM), 90.8% (active).

`COC(=O)C1CCC(c2ccccc2)CC1C(=O)OC` (configuration not stated): the growth inhibition in test [1] (setting [7]) was 2%; in test [1] (setting [8]), 10%; in test [1] (at 50.0 µM), 24.9%; in test [2] (setting [7]) it was 0%; in test [2] (setting [8]), 6%; in test [2] (at 50.0 µM), 20.9%. Moreover, the growth inhibition was 1% in test [3] (setting [7]); 12% in test [3] (setting [8]); 33% in test [3] (at 50.0 µM); 5% in test [4] (setting [7]); 12% in test [4] (setting [8]); 24% in test [4] (at 50.0 µM). The growth inhibition in test [5] (setting [7]) was 25%; in test [5] (setting [8]), 31%; in test [5] (at 50.0 µM) it was 71.2% (active); in test [6] (setting [7]), -3%; in test [6] (setting [8]), 9%; in test [6] (at 50.0 µM), 28.6%.

In the case of `O=S(O)CCCCCSSc1ccccc1`, the growth inhibition in test [1] (setting [7]) is -1%; in test [1] (setting [8]) it was 12%; in test [1] (at 50.0 µM) it was 22.9%; in test [2] (setting [7]) it was 4%; in test [2] (setting [8]), 40%; in test [2] (at 50.0 µM) it was 12.1%. In addition, the growth inhibition in test [3] (setting [7]) is 3%; in test [3] (setting [8]), 36%; in test [3] (at 50.0 µM) it was 30.1%; in test [4] (setting [7]), -9%; in test [4] (setting [8]), 14%; in test [4] (at 50.0 µM), 50.5%. Further, the growth inhibition in test [5] (setting [7]) was 11%; in test [5] (setting [8]) it was 73% (active); in test [5] (at 50.0 µM), 74.5% (active); in test [6] (setting [7]), 4%; in test [6] (setting [8]), 31%; in test [6] (at 50.0 µM), 48.9%.

As for `COc1nc(Nc2ccc(/C=C/c3ccc(Nc4nc(OC)nc(N(CCO)CCO)n4)cc3S(=O)(=O)O)c(S(=O)(=O)O)c2)nc(N(CCO)CCO)n1`, the growth inhibition in test [1] (setting [7]) was -4%; in test [1] (setting [8]) it was 53%; in test [1] (at 50.0 µM) it was 14.2%; in test [2] (setting [7]), -4%; in test [2] (setting [8]), 37%; in test [2] (at 50.0 µM), 58.9%. For the same compound, the growth inhibition in test [3] (setting [7]) is -3%; in test [3] (setting [8]), 51%; in test [3] (at 50.0 µM) it was 45.8%; in test [4] (setting [7]) it was -1%; in test [4] (setting [8]), 17%; in test [4] (at 50.0 µM) it was 5.8%. Moreover, the growth inhibition was -4% in test [5] (setting [7]); 28% in test [5] (setting [8]); 3.2% in test [5] (at 50.0 µM); 0% in test [6] (setting [7]); 49% in test [6] (setting [8]); 80.4% (active) in test [6] (at 50.0 µM).

As for `CN(C)N=Nc1ccc(Cl)c2ncccc12`, the growth inhibition in test [1] (setting [7]) is 3%; in test [1] (setting [8]), -2%; in test [1] (at 50.0 µM), 0.2%; in test [2] (setting [7]), -2%; in test [2] (setting [8]) it was -2%; in test [2] (at 50.0 µM), 2.1%. Also, the growth inhibition is 0% in test [3] (setting [7]); 2% in test [3] (setting [8]); -2.45% in test [3] (at 50.0 µM); -2% in test [4] (setting [7]); -5% in test [4] (setting [8]); 64.2% in test [4] (at 50.0 µM). Moreover, the growth inhibition is -2% in test [5] (setting [7]); 1% in test [5] (setting [8]); -4.15% in test [5] (at 50.0 µM); -2% in test [6] (setting [7]); 7% in test [6] (setting [8]); 6.75% in test [6] (at 50.0 µM).

Regarding `OCC(O)C(OC1OC(CO)C(O)C(O)C1O)C(O)C(/C=N/Nc1ccc(Br)cc1)=N/Nc1ccc(Br)cc1` (configuration not stated), the growth inhibition in test [1] (setting [7]) was -3%; in test [1] (setting [8]) it was 98% (active); in test [1] (at 50.0 µM) it was 99.3% (active); in test [2] (setting [7]), -11%; in test [2] (setting [8]), 98% (active); in test [2] (at 50.0 µM), 98.5% (active). For the same compound, the growth inhibition in test [3] (setting [7]) is 2%; in test [3] (setting [8]) it was 99% (active); in test [3] (at 50.0 µM), 98.5% (active); in test [4] (setting [7]), -41%; in test [4] (setting [8]), 99% (active); in test [4] (at 50.0 µM), 98.9% (active). For the same compound, the growth inhibition is 23% in test [5] (setting [7]); 99% (active) in test [5] (setting [8]); 97.9% (active) in test [5] (at 50.0 µM); 13% in test [6] (setting [7]); 98% (active) in test [6] (setting [8]); 98.5% (active) in test [6] (at 50.0 µM).
